Inconclusive results are not listed. A call without a number means that no potency is given here. Values without a mark were called inactive. Calls of active or inactive are those of the source. Calls follow the shape of the dose curve; as a rule, active = well fitted inhibition curve with a large enough effect; inconclusive = small, poorly fitted or top-dose-only effect; inactive = no such curve, though single readings can be large or run the other way.
The compounds below were run against Rap guanine nucleotide exchange factor 3 (Homo sapiens) (UniProt O95398) (assay: Counterscreen qHTS for antagonist of cAMP-regulated guanine nucleotide exchange factor 3 (EPAC1) (AID 1645888)). Settings: Rap1B-BODIPY-GDP nucleotide exchange, fluorescence; series mostly up to 154 µM.
Summary of the method: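 Measured: fluorescence of BODIPY-GDP bound to Rap1B, which falls as exchange proceeds. Conditions include 50 uM competing GDP, 5 and 30 min reads, and a later cAMP challenge for antagonist detection.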

Sequence of Rap guanine nucleotide exchange factor 3 (Homo sapiens) (O95398 whole entry, looked up): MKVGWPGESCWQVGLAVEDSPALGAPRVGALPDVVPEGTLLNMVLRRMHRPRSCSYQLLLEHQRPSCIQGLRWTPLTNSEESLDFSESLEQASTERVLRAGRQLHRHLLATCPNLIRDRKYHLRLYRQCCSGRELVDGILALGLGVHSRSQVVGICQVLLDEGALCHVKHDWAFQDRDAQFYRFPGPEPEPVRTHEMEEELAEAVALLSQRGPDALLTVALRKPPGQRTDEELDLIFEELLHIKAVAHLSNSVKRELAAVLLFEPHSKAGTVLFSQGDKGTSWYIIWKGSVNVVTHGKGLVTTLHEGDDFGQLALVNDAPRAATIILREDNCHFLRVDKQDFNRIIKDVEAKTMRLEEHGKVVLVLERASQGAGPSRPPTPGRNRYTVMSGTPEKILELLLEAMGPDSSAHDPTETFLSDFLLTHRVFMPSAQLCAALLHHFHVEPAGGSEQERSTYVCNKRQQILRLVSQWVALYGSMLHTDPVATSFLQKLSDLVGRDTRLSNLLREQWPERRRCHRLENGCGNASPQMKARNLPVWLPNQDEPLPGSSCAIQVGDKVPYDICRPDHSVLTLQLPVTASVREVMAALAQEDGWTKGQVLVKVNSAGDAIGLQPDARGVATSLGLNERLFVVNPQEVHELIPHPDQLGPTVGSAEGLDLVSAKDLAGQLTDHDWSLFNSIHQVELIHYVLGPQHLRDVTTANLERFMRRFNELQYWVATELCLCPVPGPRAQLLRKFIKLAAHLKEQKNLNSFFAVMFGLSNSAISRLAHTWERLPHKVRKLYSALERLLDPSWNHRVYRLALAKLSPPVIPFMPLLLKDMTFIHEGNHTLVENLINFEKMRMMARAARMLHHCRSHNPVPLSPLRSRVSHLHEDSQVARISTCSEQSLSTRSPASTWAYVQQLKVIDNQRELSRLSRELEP

Row | SMILES | Potency | activity change, negative = inhibition
1 | ON=C(c1ccccc1)c1ccc2c3c(cccc13)CC2 | inactive | 
2 | Nc1ccc2ccc(O)cc2c1 |  | -3.65% [at 30.8 µM]
3 | Cc1cc(/C=C2\C(=N)N3N=C(c4ccco4)SC3=NC2=O)c(C)n1Cc1ccccc1 | inactive | 
4 | Oc1cccc(C=Nc2cccc3ccccc23)c1O | inactive | 
5 | COc1ccc(Cl)cc1NC(=O)CN(C)C(=O)c1cc(-c2ccncc2)nc2ccccc12 | inactive | 
6 | S=c1[nH]nc(-c2cc(-c3ccccc3)n[nH]2)n1/N=C/c1cccc(Cl)c1 | inactive | 
7 | COc1cc2c(cc1OC)C(c1cccs1)N(C(=O)C(C)C)CC2 (stereo not given) | inactive | 
8 | O=C1CSC(c2cccc(Cl)c2Cl)N1c1ccccn1 (stereo not given) |  | -6.53% [at 30.8 µM]
9 | Cc1ccc(C)c(OC(C)C(=O)Nc2ccc(S(=O)(=O)Nc3nccs3)cc2)c1 (stereo not given) | inactive | 
10 | Cc1ccc(C(=O)c2cn(Cc3cccc(C)c3)c3nc(C)ccc3c2=O)cc1 | inactive | 
11 | COCCCNC(=O)C[C@@H]1C[C@@]2(C(=O)OC)CCCCC=C2N(Cc2cccc3ccccc23)C1=O |  | -43.8% [at 30.8 µM]
12 | COc1cc2c(cc1OC)C(COc1cc(C)cc(C)c1)N(C(C)=O)CC2 (stereo not given) |  | -10.1% [at 30.8 µM]
13 | O=C(COC(=O)C1(c2ccc(Cl)cc2)CCCC1)NCc1ccco1 | inactive | 
14 | CC(C)Cc1ccc(CN2C(C(C)C)C(=O)N(Cc3cn(CCC4OCCO4)nn3)CCS2(=O)=O)cc1 (stereo not given) |  | -13.5% [at 30.8 µM]
15 | O=C1/C(=C/c2cccs2)COc2ccccc21 |  | -3.32% [at 30.8 µM]
